This note sets out measurements from PubChem BioAssay (Tox21).

Results filed as inconclusive are left out. Unmarked numbers belong to inactive results. The call rests on the fitted dose curve; in most records, active means well fitted cell-killing curve with a large enough effect in the repeat runs (not every such curve was filed as active); inconclusive means weak or mixed curves, or effect the other way; inactive means no such curve, though single readings can be large or run the other way.
On the % scale 0 is the no-effect control and ±100 the full control effect.

The assay can be described thus: qHTS assay to identify small molecule antagonists of the estrogen related receptor signaling pathway with the pleiotropic PPARgamma coactivator (PGC) from Tox21 10K library - cell viability counter screen (AID 1224840). Further: nearly all actives have a fitted effect of over 40% in size. Particulars: PGC/ERR reporter cells viability, CellTiter-Fluor, 17.5 h; series mostly up to 92.4 µM; viability change, negative = cytotoxic: at the top concentration. From the text: National Center for Advancing Translational Sciences [NCATS]
NIH Chemical Genomics Center [NCGC]
U.S. Environmental Protection Agency [EPA]
National Institutes of Environmental Health Sciences [NIEHS]
National Toxicology Program [NTP]
U.S. Food and Drug Administration [FDA]
Estrogen related receptors (ERRs), the first orphan nuclear receptors discovered, play an important role in the control of cellular energy metabolism. ERRs are required for high-energy production in response to the environmental challenges. The pleiotropic PPARgamma coactivator (PGC) is a major partner of ERR and a key regulator in energy homeostasis. Together they have been implicated in the etiology of metabolic disorders such as Type 2 diabetes and metabolic syndrome. ERR-alpha was also identified as an adverse marker for breast cancer progression; ERR-alpha-positive tumors have a poor prognosis. To screen and to identify environmental compounds that perturb the ERR and PGC/ERR signaling pathways could provide valuable information for potential therapeutic or preventive measures in the treatment of metabolic disease. To differentiate true PGC/ERR antagonists or agonist from cytotoxic substances, the assay is multiplexed with cell viability assay.
Tox21 Assay Protocol Summary:
The PGC/ERR cells were dispensed at 2,000 cells/5 ul/well in 1536-well white plates using a Multidrop dispenser. After the assay plates were incubated at a 37 C/5% CO2 incubator for 6 hours, 23 nL of compounds dissolved in DMSO, positive and negative controls or DMSO only was transferred to the assay plate by a pin tool. The plates were incubated at 37 C for 17.5 hours. 1 ul/well of CellTiter-Fluor reagent was added into the assay plates using a Flying Reagent Dispenser. After 30-minute incubation at 37 C/5% CO2, the fluorescence intensity in the plates was measured using a ViewLux plate reader.
(In general: In qHTS, concentration-response curves come from the screen itself.)
Take `CCOC1Oc2ccc(OS(C)(=O)=O)cc2C1(C)C` (stereo not given): the “viability change, negative = cytotoxic” value is -0.131%.

Regarding `CCN1CCCC1CNC(=O)C(O)(c1ccccc1)c1ccccc1` (stereo not given), the “viability change, negative = cytotoxic” value is -0.19% [at 42.5 µM].

As to `CCOc1cc(OP(=S)(OC)OC)nc(CC)n1`, the “viability change, negative = cytotoxic” value was 6.61%.

For `Cc1ccc(S(=O)(=O)N[C@@H](CCCCN)C(=O)CCl)cc1`, the “viability change, negative = cytotoxic” value is -1.7% [at 42.5 µM].

In the case of `Cc1ccc(Cl)c(O)c1`, the “viability change, negative = cytotoxic” value was 11.8% [at 42.5 µM].

With `N[C@@H]1C[C@H]1c1ccccc1`, the “viability change, negative = cytotoxic” value is 4.78% [at 42.5 µM].

With `O=C1CCCCC1Cl` (stereo not given), the “viability change, negative = cytotoxic” value is 2.44%.

`CNC(=O)Oc1cc(C)c(N(C)C)c(C)c1`: the “viability change, negative = cytotoxic” value was -5.49%.

As to `C=C(C)[C@H]1CN[C@H](C(=O)O)[C@H]1CC(=O)O`, the “viability change, negative = cytotoxic” value was 3.44% [at 42.5 µM].

Regarding `Cl/C=C/CCl`, the “viability change, negative = cytotoxic” value is 1.3%.

For the molecule `CCCCS(=O)(=O)Cl`, the “viability change, negative = cytotoxic” value was 6.85%.

As to `Cc1cccc2sc3nncn3c12`, the “viability change, negative = cytotoxic” value was -2.82%.

Turning to `CCCCCCCCSC(=O)Oc1cc(Cl)nnc1-c1ccccc1`, the “viability change, negative = cytotoxic” value was 4.34%.

As to `CC(C)(C)c1cc(O)ccc1O`, the “viability change, negative = cytotoxic” value is -7.62%.

`COC(=O)[C@@H](N)CCCN/C(N)=N/[N+](=O)[O-]`: the “viability change, negative = cytotoxic” value is 8.67% [at 42.5 µM].

As to `COP(=O)(OC)O/C(C)=C/C(=O)N(C)C`, the “viability change, negative = cytotoxic” value is 3.75%.

For the molecule `CCCCOC(C)=O`, the “viability change, negative = cytotoxic” value was 0.554%.

For `CCC(C)(C#N)N=NC(C)(C#N)CC` (stereo not given), the “viability change, negative = cytotoxic” value was 8.8%.

For `CCCOC(=O)c1cncn1C(C)c1ccccc1` (stereo not given), the “viability change, negative = cytotoxic” value is -6.54% [at 42.5 µM].

As to `CCc1ccc(C2CCNCC2)cc1`, the “viability change, negative = cytotoxic” value was 10.4% [at 42.5 µM].

Turning to `Cc1ccc(-c2nc3ccc(C)cn3c2CC(=O)N(C)C)cc1`, the “viability change, negative = cytotoxic” value was -9.97% [at 42.5 µM].

As for `CCCOc1nn(C(=O)NS(=O)(=O)c2ccccc2C(=O)OC)c(=O)n1C`, the “viability change, negative = cytotoxic” value was 3.16%.

In the case of `CC(C)(C1CCC(O)CC1)C1CCC(O)CC1` (stereo not given), the “viability change, negative = cytotoxic” value is -14.2%.

For the molecule `CCSC(=O)Cl`, the “viability change, negative = cytotoxic” value was 10%.

With `CC1=C2[C@H]3OC(=O)[C@@H](C)[C@@H]3CC[C@@]2(C)C=CC1=O`, the “viability change, negative = cytotoxic” value was 18% [at 42.5 µM].

Consider `CC(=O)CN(CC(C)=O)N=O`, for which the “viability change, negative = cytotoxic” value is 5.8%.

In the case of `CCOC(=O)CC(SP(=S)(OC)OC)C(=O)OCC` (stereo not given), the “viability change, negative = cytotoxic” value was 2.23% [at 42.5 µM].

In the case of `CCCCCCC(=O)CCCCCC/C=C/C[C@@H](O)[C@H](O)[C@@](N)(CO)C(=O)O`, the viability change, negative = cytotoxic is 12.4% [at 19 µM].

As for `BrCC1CO1` (stereo not given), the “viability change, negative = cytotoxic” value was 6.28%.

For the molecule `C[C@@H](N)[C@@H](O)c1ccccc1`, the “viability change, negative = cytotoxic” value is 8.88% [at 42.5 µM].

As for `CC(C)[N+](C)(CCC(C(N)=O)(c1ccccc1)c1ccccc1)C(C)C`, the “viability change, negative = cytotoxic” value was 11.9% [at 42.5 µM].

`C/C=C/CC#N`: the “viability change, negative = cytotoxic” value was 4.77%.

Take `CCOC(=O)C(Cl)Cc1cc(-n2nc(C)n(C(F)F)c2=O)c(F)cc1Cl` (stereo not given): the “viability change, negative = cytotoxic” value is -0.279%.

For `COc1ccc(C=O)cc1O`, the “viability change, negative = cytotoxic” value was 2.2%.

As to `CC1N=C(N)OC1c1ccccc1` (stereo not given), the “viability change, negative = cytotoxic” value is 11.1%.

As for `CCCC(C)(COC(N)=O)COC(N)=O`, the “viability change, negative = cytotoxic” value was 1.31%.

With `C(COCC1CO1)OCC1CO1` (stereo not given), the “viability change, negative = cytotoxic” value was 1.86%.

For the molecule `C=CCc1cc(OC)c2c(c1)OCO2`, the “viability change, negative = cytotoxic” value is 5.17%.

On to `C=C1CC[C@@]2(O)[C@H]3Cc4ccc(O)c5c4[C@@]2(CCN3CC2CC2)[C@H]1O5`, for which the “viability change, negative = cytotoxic” value is 0.4% [at 42.5 µM].

Turning to `ClCCN1CCCC1`, the “viability change, negative = cytotoxic” value is -3.4% [at 42.5 µM].
